# Measurements taken from PMC8384837, “Expanding the binding specificity for RNA recognition by a PUF domain”.
# Tests used:
# Assay in all cases: yeast three-hybrid, YBZ-1, SC-Leu-His + 0.5 mM 3-AT, 4 days
# Conditions in all cases: tags: N-Gal4 AD-HA kept; label: inside an RPR1-promoter hybrid RNA with tandem MS2 sites; ssRNA
# [1] = target: T1, PUM1 PUF domain R6-RWG (Homo sapiens, UniProt Q14671 828-1176, N1043R;Y1044W;Q1047G)
# T1 sequence: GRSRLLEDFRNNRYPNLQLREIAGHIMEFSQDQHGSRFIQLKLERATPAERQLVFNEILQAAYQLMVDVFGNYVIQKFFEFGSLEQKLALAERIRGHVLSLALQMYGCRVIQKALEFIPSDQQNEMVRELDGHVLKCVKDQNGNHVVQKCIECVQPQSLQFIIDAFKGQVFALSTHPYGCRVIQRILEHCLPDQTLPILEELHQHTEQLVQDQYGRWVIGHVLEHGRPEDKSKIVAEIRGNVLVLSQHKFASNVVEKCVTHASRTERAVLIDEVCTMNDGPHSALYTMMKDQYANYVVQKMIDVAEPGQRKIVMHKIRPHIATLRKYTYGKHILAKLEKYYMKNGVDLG
# Summary of the method: (§1)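 The interaction score is the log change in variant frequency from input to selection. Scores were computed in log2 with a pseudocount of 1 for absent variants, using Illumina sequencing of PCR-amplified repeat regions. The input came from four days on SC-Leu and the selection from four days on SC-Leu-His + 0.5 mM 3-AT. The cells were strain YBZ-1 (LexA–MS2 coat fusion, HIS3 reporter) co-expressing Pumilio-1 PUF domain libraries and matching RNA elements from a centromeric plasmid.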
# [2] = target: PUM1 PUF domain R7-RPV (Homo sapiens, UniProt Q14671 828-1176, S1079R;N1080P;E1083V)
# Sequence of PUM1 PUF domain R7-RPV (Q14671 828-1176 S1079R/N1080P/E1083V): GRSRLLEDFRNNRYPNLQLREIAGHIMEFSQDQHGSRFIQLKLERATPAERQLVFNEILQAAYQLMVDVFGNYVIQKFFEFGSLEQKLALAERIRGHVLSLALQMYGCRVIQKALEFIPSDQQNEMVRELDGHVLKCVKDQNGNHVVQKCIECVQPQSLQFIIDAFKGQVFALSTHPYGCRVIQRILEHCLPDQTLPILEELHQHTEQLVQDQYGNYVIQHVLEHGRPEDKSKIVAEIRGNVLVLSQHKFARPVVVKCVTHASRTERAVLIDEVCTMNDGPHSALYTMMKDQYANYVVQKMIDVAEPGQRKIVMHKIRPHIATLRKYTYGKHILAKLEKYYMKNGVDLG
# Summary of the method: as §1
# [3] = target: PUM1 PUF domain R7-ERA (Homo sapiens, UniProt Q14671 828-1176, S1079E;N1080R;E1083A)
# Summary of the method: as §1
# [4] = target: PUM1 PUF domain R4-ACS (Homo sapiens, UniProt Q14671 828-1176, N971A;H972C;Q975S)
# Sequence of PUM1 PUF domain R4-ACS (Q14671 828-1176 N971A/H972C/Q975S): as the sequence (Q14671 828-1176 S1079R/N1080P/E1083V) above, with N144A, H145C, Q148S, R252S, P253N, V256E counted along it
# Summary of the method: as §1
# [5] = target: PUM1 PUF domain R4-GFP (Homo sapiens, UniProt Q14671 828-1176, N971G;H972F;Q975P)
# Sequence of PUM1 PUF domain R4-GFP (Q14671 828-1176 N971G/H972F/Q975P): as the sequence (Q14671 828-1176 S1079R/N1080P/E1083V) above, with N144G, H145F, Q148P, R252S, P253N, V256E counted along it
# Summary of the method: as §1
# [6] = target: PUM1 PUF domain R4-APA (Homo sapiens, UniProt Q14671 828-1176, N971A;H972P;Q975A)
# Summary of the method: as §1
# [7] = target: PUM1 PUF domain R3-TRS (Homo sapiens, UniProt Q14671 828-1176, C935T;Q939S)
# Sequence of PUM1 PUF domain R3-TRS (Q14671 828-1176 C935T/Q939S): as the sequence (Q14671 828-1176 S1079R/N1080P/E1083V) above, with C108T, Q112S, R252S, P253N, V256E counted along it
# Summary of the method: as §1
# [8] = target: PUM1 PUF domain R3-PHQ (Homo sapiens, UniProt Q14671 828-1176, C935P;R936H)
# Sequence of PUM1 PUF domain R3-PHQ (Q14671 828-1176 C935P/R936H): as the sequence (Q14671 828-1176 S1079R/N1080P/E1083V) above, with C108P, R109H, R252S, P253N, V256E counted along it
# Summary of the method: as §1
# [9] = target: PUM1 PUF domain R8-PWW (Homo sapiens, UniProt Q14671 828-1176, N1122P;Y1123W;Q1126W)
# Sequence of PUM1 PUF domain R8-PWW (Q14671 828-1176 N1122P/Y1123W/Q1126W): as the sequence (Q14671 828-1176 S1079R/N1080P/E1083V) above, with R252S, P253N, V256E, N295P, Y296W, Q299W counted along it
# Summary of the method: as §1
# [10] = target: PUM1 PUF domain R3-LYL (Homo sapiens, UniProt Q14671 828-1176, C935L;R936Y;Q939L)
# Sequence of PUM1 PUF domain R3-LYL (Q14671 828-1176 C935L/R936Y/Q939L): as the sequence (Q14671 828-1176 S1079R/N1080P/E1083V) above, with C108L, R109Y, Q112L, R252S, P253N, V256E counted along it
# Summary of the method: as §1
# [11] = target: PUM1 PUF domain R4-VGL (Homo sapiens, UniProt Q14671 828-1176, N971V;H972G;Q975L)
# Summary of the method: as §1
# [12] = target: PUM1 PUF domain R3-GCW (Homo sapiens, UniProt Q14671 828-1176, C935G;R936C;Q939W)
# Summary of the method: as §1
# [13] = target: PUM1 PUF domain R4-GRI (Homo sapiens, UniProt Q14671 828-1176, N971G;H972R;Q975I)
# Summary of the method: as §1
# [14] = target: PUM1 PUF domain R4-ERQ (Homo sapiens, UniProt Q14671 828-1176, N971E;H972R)
# Sequence of PUM1 PUF domain R4-ERQ (Q14671 828-1176 N971E/H972R): as the sequence (Q14671 828-1176 S1079R/N1080P/E1083V) above, with N144E, H145R, R252S, P253N, V256E counted along it
# Summary of the method: as §1
# [15] = target: PUM1 PUF domain R3-MWP (Homo sapiens, UniProt Q14671 828-1176, C935M;R936W;Q939P)
# Sequence of PUM1 PUF domain R3-MWP (Q14671 828-1176 C935M/R936W/Q939P): as the sequence (Q14671 828-1176 S1079R/N1080P/E1083V) above, with C108M, R109W, Q112P, R252S, P253N, V256E counted along it
# Summary of the method: as §1
# [16] = target: PUM1 PUF domain R3-RRG (Homo sapiens, UniProt Q14671 828-1176, C935R;Q939G)
# Summary of the method: as §1
# [17] = target: PUM1 PUF domain R5-IHR (Homo sapiens, UniProt Q14671 828-1176, C1007I;R1008H;Q1011R)
# Summary of the method: as §1
# [18] = target: PUM1 PUF domain R5-KHV (Homo sapiens, UniProt Q14671 828-1176, C1007K;R1008H;Q1011V)
# Summary of the method: as §1
# [19] = target: PUM1 PUF domain R5-KSC (Homo sapiens, UniProt Q14671 828-1176, C1007K;R1008S;Q1011C)
# Summary of the method: as §1
# [20] = target: PUM1 PUF domain R3-RSQ (Homo sapiens, UniProt Q14671 828-1176, C935R;R936S)
# Sequence of PUM1 PUF domain R3-RSQ (Q14671 828-1176 C935R/R936S): as the sequence (Q14671 828-1176 S1079R/N1080P/E1083V) above, with C108R, R109S, R252S, P253N, V256E counted along it
# Summary of the method: as §1
sequence,measurement,setting,value
GGCUAGAACUAGUGGAUCCCCCGGCGCCCGGCGGCUCGAGCCCGGGUAAGUGAAAAUAGUCUGCAUGCCGCCGGGCGCCAUGCCUGCAGGUCGACUCUAGAAAACAUG,binding signal,[1],3.42 log2 enrichment (interaction score)
GGCUAGAACUAGUGGAUCCCCCGGCGCCCGGCGGCUCGAGCCCGGGUAAGUCUAAAUAGUCUGCAUGCCGCCGGGCGCCAUGCCUGCAGGUCGACUCUAGAAAACAUG,binding signal,[2],1.08 log2 enrichment (interaction score)
same,binding signal,[3],2.68 log2 enrichment (interaction score)
GGCUAGAACUAGUGGAUCCCCCGGCGCCCGGCGGCUCGAGCCCGGGUAAGUGUAUAUAGUCUGCAUGCCGCCGGGCGCCAUGCCUGCAGGUCGACUCUAGAAAACAUG,binding signal,[4],1.22 log2 enrichment (interaction score)
same,binding signal,[5],5.97 log2 enrichment (interaction score)
same,binding signal,[6],2.47 log2 enrichment (interaction score)
GGCUAGAACUAGUGGAUCCCCCGGCGCCCGGCGGCUCGAGCCCGGGUAAGUGUAAAUAGUCUGCAUGCCGCCGGGCGCCAUGCCUGCAGGUCGACUCUAGAAAACAUG,binding signal,[4],2.98 log2 enrichment (interaction score)
same,binding signal,[5],4.75 log2 enrichment (interaction score)
same,binding signal,[7],4.62 log2 enrichment (interaction score)
same,binding signal,[8],4.19 log2 enrichment (interaction score)
same,binding signal,[9],3.57 log2 enrichment (interaction score)
same,binding signal,[10],4.43 log2 enrichment (interaction score)
same,binding signal,[11],3.22 log2 enrichment (interaction score)
same,binding signal,[12],1.82 log2 enrichment (interaction score)
same,binding signal,[13],3.58 log2 enrichment (interaction score)
same,binding signal,[6],4.16 log2 enrichment (interaction score)
same,binding signal,[1],5.05 log2 enrichment (interaction score)
GGCUAGAACUAGUGGAUCCCCCGGCGCCCGGCGGCUCGAGCCCGGGUAAGUGUACAUAGUCUGCAUGCCGCCGGGCGCCAUGCCUGCAGGUCGACUCUAGAAAACAUG,binding signal,[4],1.22 log2 enrichment (interaction score)
same,binding signal,[14],2.62 log2 enrichment (interaction score)
same,binding signal,[5],5.41 log2 enrichment (interaction score)
same,binding signal,[6],1.33 log2 enrichment (interaction score)
GGCUAGAACUAGUGGAUCCCCCGGCGCCCGGCGGCUCGAGCCCGGGUAAGUGUAAGUAGUCUGCAUGCCGCCGGGCGCCAUGCCUGCAGGUCGACUCUAGAAAACAUG,binding signal,[7],1.93 log2 enrichment (interaction score)
same,binding signal,[15],5.07 log2 enrichment (interaction score)
same,binding signal,[10],4.81 log2 enrichment (interaction score)
same,binding signal,[16],0.28 log2 enrichment (interaction score)
GGCUAGAACUAGUGGAUCCCCCGGCGCCCGGCGGCUCGAGCCCGGGUAAGUUUAAAUAGUCUGCAUGCCGCCGGGCGCCAUGCCUGCAGGUCGACUCUAGAAAACAUG,binding signal,[2],3.09 log2 enrichment (interaction score)
GGCUAGAACUAGUGGAUCCCCCGGCGCCCGGCGGCUCGAGCCCGGGUAAGUGUUAAUAGUCUGCAUGCCGCCGGGCGCCAUGCCUGCAGGUCGACUCUAGAAAACAUG,binding signal,[17],3.52 log2 enrichment (interaction score)
same,binding signal,[18],2.08 log2 enrichment (interaction score)
same,binding signal,[19],2.38 log2 enrichment (interaction score)
GGCUAGAACUAGUGGAUCCCCCGGCGCCCGGCGGCUCGAGCCCGGGUAAGUGUCAAUAGUCUGCAUGCCGCCGGGCGCCAUGCCUGCAGGUCGACUCUAGAAAACAUG,binding signal,[19],5.14 log2 enrichment (interaction score)
GGCUAGAACUAGUGGAUCCCCCGGCGCCCGGCGGCUCGAGCCCGGGUAAGUGUAAUUAGUCUGCAUGCCGCCGGGCGCCAUGCCUGCAGGUCGACUCUAGAAAACAUG,binding signal,[20],4.22 log2 enrichment (interaction score)
same,binding signal,[7],1.31 log2 enrichment (interaction score)
same,binding signal,[15],3.31 log2 enrichment (interaction score)
same,binding signal,[10],3.45 log2 enrichment (interaction score)
same,binding signal,[12],3.22 log2 enrichment (interaction score)
same,binding signal,[16],3.82 log2 enrichment (interaction score)
